High-throughput results as filed in PubChem.
Rows were chosen to be rich in hits. Some 1.4% of all compounds tested hit in one or more screens of this group.
ZTA counter: blocks Epstein-Barr virus ZTA, an EBNA-1 counter-screen | P03206 | ZTA-DNA binding, fluorescence polarization | inhibition, % at 11 µM | 320,000 compounds, 0.15% hits | AID 2234; in the data active = inhibition above about 33%
LYPLA2 inh: LYPLA2 inhibitors, primary screen, counter-screen for PME1 inhibitor project, biochemical, fluorescence polarization, FP-Rh probe ABPP. 320,000 compounds, 0.38% hits. Acyl-protein thioesterase 2 (Homo sapiens), O95372. recombinant LYPLA2. AID 2177, 2009. inhibition, % at 5.9 µM;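 active = inhibition above the screen-wide mean plus 3 SD, limit set per campaign, cut at about 26% in these data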;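 note: 0% = LYPLA2 with DMSO and 100% = wells lacking LYPLA2 enzyme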
Target sequence (O95372 whole entry, looked up): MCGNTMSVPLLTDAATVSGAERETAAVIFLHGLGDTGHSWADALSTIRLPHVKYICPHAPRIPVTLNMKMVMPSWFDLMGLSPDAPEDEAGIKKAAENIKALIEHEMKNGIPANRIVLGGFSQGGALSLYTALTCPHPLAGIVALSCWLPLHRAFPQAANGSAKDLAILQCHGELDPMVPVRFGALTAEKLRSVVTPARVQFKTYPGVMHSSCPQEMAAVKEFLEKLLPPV
EBNA-1 inh: EBNA-1 DNA-binding inhibitors, primary screen, biochemical, fluorescence polarization; inhibition, % at 14.8 µM; 300,000 compounds, 0.34% hits; in the data active = inhibition above about 28%
LANA-H2B inh: blockers of LANA interaction with H2A/H2B – biochemical, FP readout, HTS, primary screen | Protein LANA1 (Human herpesvirus 8 type P (isolate GK18)), Q9QR71 | cell-free LANA-H2A/H2B peptide, fluorescence polarization | inhibition, % (test concentration not listed) | 320,000 compounds, 0.6% hits; in the data active = inhibition mostly above about 10%, no sharp cut-off; inactive = mostly below about 6.7%
LYPLA1 inh: LYPLA1 inhibitors, primary screen, counter-screen for PME1 inhibitor project, biochemical, fluorescence polarization, FP-Rh probe ABPP; recombinant LYPLA1; 320,000 compounds, 0.16% hits; AID 2174, 2009; inhibition, % at 5.9 µM;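 active = inhibition above the mean of all tested compounds plus 3 SD, set per campaign, cut at about 14% in these data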;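 note: inhibitors block serine hydrolase probe labeling of LYPLA1 so polarization falls; 0% = enzyme with DMSO and 100% = wells lacking LYPLA1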
An asterisk follows results filed as active; nt = not tested or not shown; + = active, no number; ! = not active in a repeat.

SMILES	ZTA counter	LYPLA2 inh	EBNA-1 inh	LANA-H2B inh	LYPLA1 inh
CCCCNC(=O)/C(C#N)=C/c1ccc(-c2ccc(S(=O)(=O)N3CCOCC3)cc2)o1	44*	1	-9	0	-7
COc1ccc(N2CCN(C(=O)CSc3nc4nc(C)cc(C)n4n3)CC2)cc1	-4	12	nt	37*	6
Cc1ccc(/C=C/C2=Cc3c(sc(NC(=O)CSc4n[nH]c(N)n4)c3C#N)C(C)(C)C2)o1	7	-28	49*	3	-19
CCOc1ccc(OCCCC(=O)NCCc2ccc(OC)cc2)cc1	14	-2	6	11*	0
CCOC(=O)c1ccc2c(c1)n(CC)c(/C=C/N(C)c1ccccc1)[n+]2CC	18	-3	2	1	1
CC(=O)Nc1cccc(N)c1	6	-1	nt	28*	1
Cc1[nH][nH]c(=O)c1N=Nc1ccc(S(N)(=O)=O)cc1	1	-1	-7	2	1
Cc1cccc(Nc2cc(C)c3c(O)cccc3n2)c1C	5	2	0	-8	-4
CC(=O)Nc1ccc(S(=O)(=O)NCC(=O)OCC(=O)N2CCN(c3ccccc3)CC2)cc1	-6	-3	-8	2	-3
COc1ccc(CCN2C(=O)CC(Cc3ccccc3)C2=O)cc1OC (stereo unspecified)	-24	7	0	-2	1
O=C(NN=Cc1c(O)ccc2ccccc12)c1ccc2c(c1)OCO2	nt	nt	nt	0	nt
O=C(COc1ccc(Br)cc1CO)Nc1ccc(S(=O)(=O)N2CCCCC2)cc1	-5	-13	nt	+	-8
CCOC(=O)C1C(=O)OC2(CCOC(C)(C)C2)C1C(=O)OCC (stereo unspecified)	-28	5	-6	29*	1
O=C(Nc1ccc2oc(-c3ccccc3)nc2c1)c1ccc2c(c1)OCCO2	-8	-17	7	1	-10
O=C(CCNC(=O)c1ccc(Br)cc1)NCCCN1CCOCC1	-3	0	nt	51*	2
O=C(COc1cccc(F)c1)Nc1nc(-c2cccnc2)cs1	-9	-1	nt	5	0
O=C(O)c1ccc(Cl)c(NC(=S)NC(=O)c2cccc(COc3ccccc3)c2)c1	6	10	8	4	-9
CC[n+]1c(/C=C/N(C)c2ccccc2)n(-c2ccccc2)c2ccc(-c3nc4ccccc4s3)cc21	42*	9	15	-9	2
Oc1[nH]c2ccccc2c1N=Nc1ccccc1	0	-1	-2	16*	-2
c1cncc(CNc2c3c(nc4nnnn24)CCCC3)c1	9	0	4	18*	-1
Cc1ccc(C)c(NC(=O)CN(C)C(=O)C2=NNC(=O)CC2)c1	nt	nt	nt	-6	nt
CC1Cc2cc(S(=O)(=O)N3CCCCC3C)ccc2N1C(=O)C1CCC1 (stereo unspecified)	2	2	-1	-1	1
O=C(O)c1ccc(N/N=C/c2ccc(OC(=O)c3ccccc3Cl)cc2)cc1	5	26*	2	2	0
Cc1ccc(S(=O)(=O)NCc2ccc(C(=O)N3CCN(Cc4ccccc4)CC3)cc2)cc1	0	17	10	-1	2
N#Cc1ccccc1NC(=O)COC(=O)CN1C(=O)C2CCCCC2C1=O (stereo unspecified)	nt	nt	nt	-2	nt
SMILES	ZTA counter	LYPLA2 inh	EBNA-1 inh	LANA-H2B inh	LYPLA1 inh
Cc1ccc(N(C(=O)c2snc(C(N)=O)c2N)C(C(=O)NCc2ccccc2)c2ccncc2)c(C)c1 (stereo unspecified)	-16	-2	-1	-3	-1
Cc1ccc(S(=O)(=O)NC(CC(C)C)C(=O)NCCCn2nc(C)cc2C)cc1 (stereo unspecified)	-6	-3	nt	-10	3
O=C(CN1CCN(c2ccccc2F)CC1)NCc1ccccc1	-22	2	-9	33*	-2
Cc1ccccc1NC1=C/C(=N\S(=O)(=O)c2ccc(C(=O)O)cc2)c2ccccc2C1=O	57*	32*	-9	1	7
CC(=O)Oc1ccccc1-c1nc(C)nc(N(C)C(C)=O)n1	2	-4	0	44*	-3
CC(Sc1nc2ccccc2[nH]1)C(=O)Nc1ccccc1F (stereo unspecified)	14	2	4	13*	-1
CN(C)c1ccc(C(=O)OCC(=O)Nc2ccc(S(N)(=O)=O)cc2)cc1	44*	9	34*	-4	7
CC1=CC(=C(C#N)C#N)c2ccccc2N1C	6	-9	6	46*	-4
